Hits are enriched below; roughly 0.45% of the tested compounds scored in any of these assays.
EPAC1 agonist: EPAC1 (human) agonism. O95398. EPAC1 agonist qHTS, biochemical assay; response scale: 100% = response to 6.5 mM cAMP. Potency, µM (series often up to 154 µM), without a hit: top-dose activation, usual class: activators. hit rate 0.073% among 360,000. AID 720707; also: nearly all actives have a fitted effect of over 60% in size
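Read-out is the fluorescence drop as BODIPY-GDP leaves Rap1B (480 nm excitation, 540 nm emission), recorded every 5 minutes over 30 minutes. Reactions held 100 nM EPAC1, 250 nM Rap1B–BODIPY-GDP and 50 uM GDP, with 6.5 mM cAMP setting full activation.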
EPAC2 antag: blocks human EPAC2 exchange factor; Q8WZA2; EPAC2 GEF exchange of Rap1B-BODIPY-GDP, fluorescence; Potency, µM (series often up to 114 µM), inactives show at the top dose activity, negative = inhibition, most hits filed as inhibitors; hit rate 0.18% among 360,000; also: % is scaled to controls: 0 for no effect and ±100 for the full control effect; nearly all actives have a fitted effect of over 45% in size
EPAC1 antag: antagonists of human EPAC1; EPAC1 GEF assay, Rap1b-BODIPY-GDP exchange fluorescence; hit rate 0.14% among 360,000; AID 720709; Potency, µM (series often up to 115 µM), for the others: at the top dose activity change, negative = inhibition, actives largely listed as inhibitors;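 also: plate controls were vehicle for no effect and positive control for full effect; nearly all actives have a fitted effect of over 50% in size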
EPAC2 ag: EPAC2 (human) agonism | Q8WZA2 | EPAC2 activation, biochemical qHTS; response scale: 100% = 6.5 mM cAMP response | Potency, µM (series often up to 154 µM), for the others: at the top dose activation, hits mostly activators | hit rate 0.079% among 360,000 | AID 720711; also: nearly all actives have a fitted effect of over 50% in size
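Nucleotide exchange monitored as fluorescence drop when BODIPY-GDP leaves Rap1B. Reaction: 100 nM EPAC2, 250 nM RAP1B-BODIPY-GDP, 50 uM GDP, room temperature, kinetic read over 30 min. Activity expressed relative to 6.5 mM cAMP.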
USP1-UAF1 inh: inhibitors of human USP1/UAF1 deubiquitinase | O94782 | hit rate 0.23% among 390,000 | recombinant USP1/UAF1, Ub-Rhodamine cleavage fluorescence | Potency, µM (series often up to 57.1 µM), without a hit: top-dose activity change, negative = inhibition, actives largely listed as inhibitors; also: % is scaled to controls: 0 for no effect and ±100 for the full control effect; nearly all actives have a fitted effect of over 60% in size
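1 nM enzyme complex + cpd, 15 min RT; start with Ub-Rho 150nM final; kinetic fluorescence ex 480/em 540, 6 reads q60 s. Buffer 50mM HEPES pH 7.8, 0.5mM EDTA, 0.1 mg/ml BSA, 1mM TCEP, 0.01% Tween-20.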
USP2a block: blocks human ubiquitin-specific protease USP2a; hit rate 0.01% among 330,000; AID 463254; O75604; USP2 core, Ub-CHOP2 coupled fluorogenic reporter, 485/531; Potency, µM (titrated, usually from 38.3 µM), without a hit: top-dose activity change, negative = inhibition, most hits filed as inhibitors;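 also: plate controls were DMSO wells for no effect and full inhibition by NEM control for full effect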
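Deubiquitinase activity read as fluorescence (485/531 nm) after Ub-CHOP2 cleavage activates the enterokinase reporter on its substrate; USP2 core 10nM, Ub-CHOP2 and substrate 25nM each, 30min compound preincubation then 60min RT; data normalized to NEM, curves fitted.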
* marks the source's active call; other numbers are inactive results; ? = inconclusive; · = no result given. Calls follow the shape of the dose curve; as a rule, active = well fitted curve in the direction sought with a large enough effect; inconclusive = small, poorly fitted or top-dose-only effect, or another doubt; inactive = no such curve, though single readings can be large; an effect the other way counts as inactive or inconclusive. Potency is read from the fitted curve at half-maximal effect.

SMILES	EPAC1 agonist	EPAC2 antag	EPAC1 antag	EPAC2 ag	USP1-UAF1 inh	USP2a block
CC1Oc2cc3c(-c4c(O)cc(O)c5c(O)c6c(cc45)OC(C)C(C)C6=O)c(O)cc(O)c3c(O)c2C(=O)C1C (stereo not drawn)	-39%	33%	?	-6%	13µM*	?
COC1CC2C=C(C)C=CC=CC(=O)NC(c3ccccc3)CC=CCCC(O)CC(=O)C2=C1O (stereo not drawn)	-16%	-4%	?	3%	·	·
CC(C)CCOP(=O)(c1ccc(N(C)C)cc1)C(O)c1ccc(Cl)cc1Cl (stereo not drawn)	2%	35µM*	-23%	5%	-7%	-1%
Oc1ccc(Cl)cc1Sc1cc(Cl)ccc1O	3%	35µM*	?	3%	-15%	·
Cc1ccc(Cl)cc1NC(=O)N(Cc1ccc2c(c1)OCO2)C1CCN(Cc2ccccc2)CC1	·	·	·	·	-4%	·
CC(C)c1ccc(C(c2c(O)c3ccccc3oc2=O)c2c(O)c3ccccc3oc2=O)cc1	-7%	45µM*	?	1%	28µM*	·
Cc1ccc(NS(=O)(=O)c2c(F)cc(F)c(Cl)c2F)cc1S(=O)(=O)N1CCOCC1	-2%	0%	-5%	1%	?	4%
O=C(COc1ccc(Br)cc1)Nc1ccc(Cl)cc1C(=O)c1ccccc1	·	·	·	·	-15%	·
O=c1oc2ccccc2c(O)c1C(c1ccc([N+](=O)[O-])cc1)c1c(O)c2ccccc2oc1=O	-15%	50µM*	50µM*	-14%	?	3%
CC(OC(=O)COc1ccc(Nc2ccccc2)cc1)C(=O)N(C)c1ccccc1 (stereo not drawn)	-39%	?	-27%	8%	-6%	-8%
